# Reference: PubChem BioAssay AID626 (Vanderbilt High Throughput Screening Facility, 2007)
# Among all 64,000 compounds or so, about 1,900 (3%) were called active.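 How the source made its calls: active means fluorescence rise, raw or as B-score row- and column-corrected plate score, outside the 99.7% band of its plate's samples, either direction; inactive means the rest.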 The full list was thinned out, with actives kept by preference.
# Tested on: Muscarinic acetylcholine receptor M1
# Experiment: M1 muscarinic receptor agonists, primary screen, CHO-M1 cells, Fluo-4 calcium, agonist mode (AID 626)
# Conditions: Fluo-4 calcium fluorescence, at 10 µM, hits give high values
row,Compound,B-score
1,CCOc1cc(C(=S)N2CCOCC2)ccc1O,0.0946 (inactive)
2,Cc1ccccc1NC(=O)CNc1ccccc1N1CCCCC1,1.11 (inactive)
3,COc1ccccc1NC(=O)CSc1nnc(-c2ccoc2C)n1CCc1ccccc1,0.464 (inactive)
4,N#CC1=C(N)C(C#N)(C#N)[C@H](c2ccsc2)[C@H]2COCC=C12,3.35 (active)
5,O=C(Nc1ccccc1N1CCCCC1)c1cccc(F)c1,0.341 (inactive)
6,O=C(Nc1ccc(Cl)cc1)c1ccsn1,-0.00233 (inactive)
7,CCOC(=O)CSc1nc2c(c(=O)n(C)c(=O)n2C)n1Cc1ccccc1F,-0.066 (inactive)
8,Cc1ccccc1CN1CCN(C(=O)c2cccc(F)c2)CC1,-0.152 (inactive)
9,O=S(=O)(NCC1CCCO1)c1ccc2ccccc2c1 (stereo not given),0.554 (inactive)
10,Cc1nc(CNS(=O)(=O)c2ccc(Oc3ccccc3)cc2)cs1,3.97 (active)
11,CCOc1ccc2nc(N3CCCN(C(=O)Nc4ccccc4C)CC3)c(C#N)cc2c1,49.3 (active)
12,CCc1ccc2oc(-c3ccc(N)cc3)nc2c1,0.427 (inactive)
13,CCOc1ccc2cc(C#N)c(SCC(=O)OC)nc2c1,-0.798 (inactive)
14,CN1CCN(S(=O)(=O)c2ccc(NC(=O)c3ccco3)cc2)CC1,0.741 (inactive)
15,Cn1c(=O)c2c(ncn2CC(=O)N2CCN(c3ccccc3)CC2)n(C)c1=O,0.437 (inactive)
16,CCOC(=O)c1c(NC(=O)CSc2nnc(CN3CCOCC3)n2C)sc2c1CCCC2,0.743 (inactive)
17,Cn1c(=NC(=O)CSCC(=O)N2CCCCC2)sc2ccccc21,-0.071 (inactive)
18,O=C(NC1CC2CCCC(C1)N2C(=O)N1CCCCC1)C1CCCCC1 (stereo not given),0.398 (inactive)
19,CCOC(=O)Nc1ccccc1N1C(=O)c2ccccc2C1=O,-0.565 (inactive)
20,CN1CCCC(OC(=O)COc2ccc(Br)cc2)C1 (stereo not given),2.29 (inactive)
21,Cc1nc2ccccc2c2oc(C(=O)NCC3CCCO3)cc12 (stereo not given),2.93 (active)
22,COc1ccccc1N1CCN(C(=O)c2cc(-c3ccc(Br)cc3)on2)CC1,-0.734 (inactive)

row,Compound,B-score
1,CC(=O)c1ccc(-n2nnnc2SCC(=O)N2CCN(C(=O)c3ccco3)CC2)cc1,0.19 (inactive)
2,O=C(NCc1ccco1)c1cnn2c(C(F)(F)F)cc(-c3ccco3)nc12,0.0458 (inactive)
3,CCSc1ncnc2c(C#N)c3n(c12)CCCCC3,-0.0416 (inactive)
4,COc1ccc(NS(=O)(=O)c2ccc(NC(C)=O)cc2)cc1OC,0.127 (inactive)
5,CCOC(=O)c1cc2n(c1C)-c1ccccc1C2=O,0.122 (inactive)
6,Cc1ccc(-c2noc(CN3CCN(Cc4ccccc4)CC3)n2)cc1,-0.531 (inactive)
7,c1ccc(-c2oc3ncnc(N4CCOCC4)c3c2-c2ccccc2)cc1,-0.65 (inactive)
8,CCc1nc(Nc2ccc3nccnc3c2)c2oc3ccccc3c2n1,3.77 (active)
9,O=C1NC(Nc2nc3ccccc3s2)(C(F)(F)F)C(=O)N1C1CCCCC1 (stereo not given),-0.752 (inactive)
10,CCN1C(=O)CS/C1=N\c1nccs1,0.514 (inactive)
11,CC(C)c1nc2oc3c(N4CCN(C)CC4)ncnc3c2c2c1CCC2,0.376 (inactive)
12,CC(=O)Nc1ccc(NC(=O)CN2CCCC(C)C2)c(Cl)c1 (stereo not given),6.88 (active)
13,O=C(COc1ccccc1)NCc1ccc2c(c1)OCO2,0.038 (inactive)
14,COc1ccccc1NC(=O)CSc1nc2sc(C)c(C)c2c(=O)n1Cc1ccco1,-1.75 (inactive)
15,Cc1ccc(Cc2nc(-c3cccc(C)c3)no2)cc1,-0.177 (inactive)
16,COC(=O)c1ccc(CSc2ccccc2C)o1,-0.274 (inactive)
17,CC(C)C1Cc2c(sc3c2c(=O)n(-c2ccccc2)c2nncn32)CO1 (stereo not given),-0.132 (inactive)
18,CSCCC(NC(=O)c1ccc(=O)n(C)n1)c1nc2ccccc2[nH]1 (stereo not given),-1.57 (inactive)
19,CCCOc1ccccc1C1CC(=O)Nc2cc3c(cc21)OCO3 (stereo not given),4.33 (active)
20,CC(Nc1nc(N2CCCC2)nc2ccccc12)c1ccccc1 (stereo not given),0.0749 (inactive)
21,CCC(C)NC(=O)C1CCC(=O)N1Cc1ccc(C)cc1 (stereo not given),-0.196 (inactive)
22,CC(=O)c1c(C)c[nH]c1C,0.323 (inactive)

row,Compound,B-score
1,CCOc1cc(-c2nc3cc(C)ccn3c2NCC2CCCO2)ccc1O (stereo not given),5.56 (active)
2,O=C1c2ccccc2C(Nc2ccc3c(c2)OCCO3)N1Cc1ccco1 (stereo not given),0.847 (inactive)
3,N#CCCN1CCN(S(=O)(=O)c2ccc(S(=O)(=O)N3CCCC3)cc2)CC1,0.0676 (inactive)
4,CCCC(=O)Nc1ccccc1N1CCN(C(=O)c2ccccc2)CC1,0.545 (inactive)
5,CC(=O)c1ccc(N2C(=NC(=O)C(C)C)SC3CS(=O)(=O)CC32)cc1 (stereo not given),-0.587 (inactive)
6,Cc1nn(C(=O)c2ccoc2C)c(N)c1-c1ccccc1,0.366 (inactive)
7,CC(C)(C)c1ccc(NC(=O)NCc2ccco2)cc1,0.39 (inactive)
8,COc1ccccc1OCCC(=O)OCC(=O)NC(=O)NC(C)(C)C,-0.0604 (inactive)
9,CCOC(=O)c1ccc(Nc2cc(C)nc3nc(C)nn23)cc1,-0.0395 (inactive)
10,O=C(c1ccccc1)c1ccc(OC(=O)N2CCCC2)cc1,-2.34 (active)
11,CNC(=O)c1c(NC(=O)c2ccc(S(=O)(=O)N3CCOCC3)cc2)sc2c1CCC2,-0.0829 (inactive)
12,CCCN1CC=C2C(C#N)=C(N)C(C#N)(C#N)C(c3cc(OC)ccc3OC)C2C1 (stereo not given),47 (active)
13,C/C(Cl)=C\Cn1c(Nc2cccc(C)c2)nc2c1c(=O)n(C)c(=O)n2C,0.177 (inactive)
14,COc1ccccc1NC(=O)CSc1nnc(Cn2nnc(-c3ccccc3)n2)n1-c1ccccc1,2.12 (active)
15,CN(C)CCCNc1c2c(c(C#N)c3nc4ccccc4n13)CCC2,0.715 (inactive)
16,O=C1CCCN1CCCNc1ncnc2c1[nH]c1ccccc12,-0.55 (inactive)
17,CCOC(=O)C1CCCN(C(=O)c2ccc(CS(=O)(=O)c3ccc(Br)cc3)o2)C1 (stereo not given),-2.11 (active)
18,CN1CCC2(CC1)NC(=O)NC2=O,-0.874 (inactive)
19,CCOc1ccc(Nc2oc(Cc3ccccc3)nc2C#N)cc1,0.194 (inactive)
20,Cc1ccc(NC2=NC(c3ccccc3)n3c(nc(C)cc3=O)N2)cc1 (stereo not given),-0.0683 (inactive)
21,O=C(NCCN1CCOCC1)c1c(F)c(F)c(F)c(F)c1F,0.102 (inactive)
